Compounds with a hit are over-represented: about 3% of the library has one in this group of screens.
pPAFAH inh = pPAFAH enzyme inhibitors, primary screen, biochemical, fluorescence polarization, human | Platelet-activating factor acetylhydrolase (Homo sapiens), Q13093 | recombinant pPAFAH, FP-rhodamine probe fluorescence polarization | inhibition, % at 3.39 µM | 330,000 tested, 1.5% active | AID 463082, 2010;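 active = inhibition above the mean inhibition across the screen plus 3 SD, cut at about 25% in these data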;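 also: inhibitors block binding of the rhodamine activity-based probe so polarization drops; 0% = enzyme with DMSO and 100% = wells lacking pPAFAH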
ATG4B inh = ATG4B protease inhibitors, primary screen, biochemical, fluorescence, uHTS; AID 504462, 2011; inhibition, % at 8.33 µM; Cysteine protease ATG4B (Homo sapiens), Q9Y4P1; 340,000 tested, 0.51% active; ATG4B cleavage of LC3-PLA2, NBD-HPC fluorescence, 1 h; in the data active = inhibition above about 40%
Target sequence (Q9Y4P1 whole entry, looked up): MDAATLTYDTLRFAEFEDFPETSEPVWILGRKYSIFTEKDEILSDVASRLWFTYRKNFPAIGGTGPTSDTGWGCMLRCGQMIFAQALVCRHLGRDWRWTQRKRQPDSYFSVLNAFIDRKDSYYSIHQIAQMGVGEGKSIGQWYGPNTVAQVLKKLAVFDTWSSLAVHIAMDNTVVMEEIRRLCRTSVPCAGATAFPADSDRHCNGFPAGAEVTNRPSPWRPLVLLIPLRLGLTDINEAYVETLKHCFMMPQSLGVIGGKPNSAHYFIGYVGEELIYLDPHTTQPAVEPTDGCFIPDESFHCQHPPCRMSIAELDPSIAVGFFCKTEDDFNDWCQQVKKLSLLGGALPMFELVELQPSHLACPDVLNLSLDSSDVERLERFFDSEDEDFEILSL
DAGLB inhibitor = DAGLB lipase inhibitors, primary screen, biochemical, fluorescence, HTS; HEK293T DAGLB membrane lysate, EnzChek fluorogenic substrate; Diacylglycerol lipase-beta (Homo sapiens), Q8NCG7; inhibition, % at 5.17 µM; 340,000 tested, 0.059% active; in the data active = inhibition above about 34%;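 also: 0% = enzyme with vehicle and 100% = wells lacking enzyme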
PAFAH1B3 inh = PAFAH1B3 enzyme inhibitors, primary screen, biochemical, fluorescence polarization, human; recombinant PAFAH1B3, FP-rhodamine probe; inhibition, % at 3.39 µM; 340,000 tested, 0.28% active; AID 492972, 2010;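 active = inhibition above the screen-wide average of all tested compounds plus 3 SD, cut at about 25% in these data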;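 also: 0% = enzyme with DMSO only and 100% = wells lacking PAFAH1B3 protein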
Target sequence (Q15102 whole entry, looked up): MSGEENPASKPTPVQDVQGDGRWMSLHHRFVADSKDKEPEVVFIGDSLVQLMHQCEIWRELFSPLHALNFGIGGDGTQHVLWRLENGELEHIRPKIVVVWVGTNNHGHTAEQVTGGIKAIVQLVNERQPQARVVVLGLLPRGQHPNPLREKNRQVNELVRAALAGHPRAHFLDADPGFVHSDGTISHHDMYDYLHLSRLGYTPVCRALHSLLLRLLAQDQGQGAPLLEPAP
PAFAH1B2 FP inh = PAFAH1B2 enzyme inhibitors, primary screen, biochemical, fluorescence polarization, human | Platelet-activating factor acetylhydrolase IB subunit alpha2 (Homo sapiens), P68402 | recombinant PAFAH1B2, FP-rhodamine activity probe | inhibition, % at 3.39 µM | 340,000 tested, 1.2% active | AID 492953, 2010;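 active = inhibition above the mean of all tested compounds plus 3 SD, cut at about 24% in these data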;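 also: 0% = enzyme with DMSO and 100% = wells lacking PAFAH1B2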
PAFAH2 FP inh = PAFAH2 enzyme inhibitors, primary screen, biochemical, fluorescence polarization, human | AID 492956, 2010 | Platelet-activating factor acetylhydrolase 2, cytoplasmic (Homo sapiens), Q99487 | inhibition, % at 3.39 µM | 340,000 tested, 0.99% active | recombinant PAFAH2, FP-rhodamine activity probe;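 active = inhibition above the mean over all tested compounds plus 3 SD, cut at about 30% in these data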;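 also: inhibitors block probe labeling of enzyme so polarization drops; 0% = enzyme with DMSO and 100% = wells lacking PAFAH2 protein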
PAFAH2 FP conf = PAFAH2 enzyme inhibitors, confirmation, biochemical, fluorescence polarization, human; shares compounds with PAFAH2 FP inh; recombinant PAFAH2, FP-rhodamine activity probe; inhibition, % at 3.39 µM; 2,300 tested, 65% active;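 active = mean inhibition over three repeats above a set limit taken from the earlier primary screen, cut at about 30% in these data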;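 also: inhibitor blocks binding of rhodamine activity probe so polarization falls; 0% = enzyme with DMSO and 100% = wells lacking PAFAH2 protein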
* hit, by the source's call; x = no result shown.

SMILES | pPAFAH inh | ATG4B inh | DAGLB inhibitor | PAFAH1B3 inh | PAFAH1B2 FP inh | PAFAH2 FP inh | PAFAH2 FP conf
COCc1cc(=O)n2[nH]c(N)nc2n1 | -1 | -7 | 0 | 0 | 4 | 0 | x
Cn1nccc1C(=O)N1CCC(Cc2ccccc2)CC1 | 4 | 3 | -3 | 3 | -1 | -11 | x
CC(C)P(=O)(c1cccc(C(=O)O)c1)C(C)C | 5 | 0 | 1 | 7 | -3 | -4 | x
Cc1ccc(S(=O)(=O)N2CCN(C(=O)c3ccnn3C)CC2)cc1C | 3 | 2 | 0 | -3 | -1 | 0 | x
COc1ccc(CN(C)CC(=O)Nc2ccccc2C(=O)NC2CC2)cc1OC | -7 | -14 | -1 | 3 | 3 | 3 | x
Cc1cc(C(=O)OCC(=O)NC2CCCCC2)c(C)o1 | 7 | -5 | 3 | -5 | 0 | 84* | 63*
Cc1c(C(c2cc3c(cc2Br)OCO3)c2c(C)n(C)n(-c3ccccc3)c2=O)c(=O)n(-c2ccccc2)n1C | 2 | 2 | 1 | 8 | 3 | 81* | 77*
O=C1N[C@H](Cc2ccccc2)COC(=O)[C@H](Cc2ccc(F)cc2)CC/C=C/C[C@@H]1CC(=O)N(CCO)Cc1ccccc1 | 6 | -5 | 0 | 5 | 10 | 5 | x
Cc1ccc2nc(-c3ccccc3C)oc(=O)c2c1 | 4 | 1 | -10 | 3 | -2 | 65* | 45*
Cc1cccc(-c2cc3nc(-c4ccccc4)cc(=O)n3[nH]2)c1 | 14 | 5 | 1 | 8 | 13 | 41* | 26
CN(C)/C=C/C(=O)c1cc(F)cc(C(F)(F)F)c1 | 11 | -14 | 5 | 9 | 0 | 3 | x
CC(=O)c1ccc(S(=O)(=O)N2CCC(NC(=O)c3ccccc3)CC2)cc1 | x | -1 | -2 | 1 | 2 | -2 | x
O=C(c1ccco1)N1CCN(c2ncnc3sc4c(c23)CCC4)CC1 | 4 | 22 | 5 | 7 | 0 | 2 | x
S=C(NCCc1ccccc1)NCCc1ccccc1 | -3 | -1 | -2 | 9 | 1 | 4 | x
CC(=O)c1ccc(NS(=O)(=O)c2ccc(C)cc2)cc1 | -1 | -3 | -2 | 3 | 13 | -8 | x
O=C(CCS(=O)(=O)c1ccc(Br)cc1)N1CCN(c2ccc(F)cc2)CC1 | 5 | 0 | -1 | 9 | 10 | 39* | 16
Cc1ccc2nc(-c3ccccc3)oc(=O)c2c1 | 1 | 2 | -3 | 4 | 0 | 86* | 69*
O=C(c1ccccc1)c1ccc(O)c(O)c1O | x | 2 | 16 | 21 | 9 | 38* | 42*
Nc1c(CNCc2nnn(Cc3ccccc3)c2N)nnn1Cc1ccccc1 | x | x | -8 | x | x | x | x
Nc1cc(Cl)ccc1C(=O)OCC(=O)NC1CCCCCCC1 | 7 | -11 | -2 | 0 | 1 | 47* | 41*
Cc1cc(C)cc(NC(=O)COC(=O)c2cccc(S(=O)(=O)N3CCCCC3)c2)c1 | 9 | -3 | -4 | 6 | -4 | 65* | 52*
CCc1cc(=O)[nH]c(SCc2cccc3ccccc23)n1 | 3 | 2 | -2 | 5 | 7 | 61* | 51*
O=S(=O)(c1ccc(-c2csc(Nc3ccc(F)cc3)n2)cc1)N1CCCC1 | 9 | 0 | -4 | 7 | -6 | -14 | x
O=C(O)/C=C/c1nc(-c2ccccc2)n2ccccc12 | 9 | 3 | -1 | 7 | 5 | 6 | x
CCN(CC)S(=O)(=O)c1cccc(C(=O)N[C@H](C(=O)OCC(N)=O)C(C)C)c1 | 2 | -6 | -2 | -6 | 0 | 2 | x
SMILES | pPAFAH inh | ATG4B inh | DAGLB inhibitor | PAFAH1B3 inh | PAFAH1B2 FP inh | PAFAH2 FP inh | PAFAH2 FP conf
CCOC(=O)Cc1c(C)nc2c(-c3cccc(Br)c3)c[nH]n2c1=O | 14 | -3 | 19 | 5 | 9 | 33* | 28
COc1ccc(-c2nc3ccc(C)cc3c(=O)o2)cc1OC | 4 | -5 | -3 | -2 | -5 | 43* | 42*
CC(C)=CC(=O)OCC(=O)Nc1ccc(Cl)cc1 | 13 | -6 | -2 | 4 | 3 | 80* | 78*
O=C(CCC(=O)Nc1ccccc1Cl)NNC(=O)Nc1cccc([N+](=O)[O-])c1 | 1 | -4 | -1 | 6 | 1 | 6 | x
O=c1oc(-c2cccc([N+](=O)[O-])c2)nc2ccccc12 | 4 | 1 | 4 | 17 | 5 | 43* | 48*
CC(=O)c1ccc(NC(=O)c2ccc(CNc3c(N4CCOCC4)c(=O)c3=O)cc2)cc1 | -2 | -8 | 3 | 10 | 1 | 70* | 63*
O=C(COC(=O)c1cccs1)Nc1nc(-c2ccccc2)cs1 | 2 | 4 | -1 | 3 | -4 | 9 | x
CC(C)=CC(=O)OCC(=O)Nc1cc(C)cc(C)c1 | 9 | -5 | -2 | 11 | 3 | 81* | 85*
COc1ccc(C(=O)OCC(=O)N2CCc3ccccc3C2)cc1OC | 5 | 1 | -1 | 5 | 6 | 53* | 45*
CN(C(=O)c1ccccc1OCc1ccc(F)cc1)c1c(N)n(Cc2ccccc2)c(=O)[nH]c1=O | x | -5 | 0 | -5 | 5 | 4 | x
CCN(CC)S(=O)(=O)c1cccc(NC(=O)COC(=O)/C=C/c2cccs2)c1 | 9 | -13 | -6 | -5 | 3 | 67* | 58*
CN(C)CCNC(=O)c1cc2c(=O)n(C)c3ccccc3c2n1C | -6 | -6 | -3 | 11 | 2 | 47* | 2
Cc1ccc2cc(/C=N/NC(=O)c3ccc(F)cc3)c(Cl)nc2c1 | -2 | -7 | -2 | 5 | 0 | 2 | x
O=C(COC(=O)C1=COCCO1)Nc1ccc([N+](=O)[O-])cc1C(F)(F)F | 6 | 5 | -3 | 6 | 4 | 32* | 19
NC1=NC(=Nc2cccc(S(N)(=O)=O)c2)c2ccccc21 | 3 | -8 | 0 | 10 | 3 | -1 | x

Screening data deposited in PubChem by several laboratories.
